# Source: PubChem BioAssay (NCATS)
# Values without a mark were called inactive. Results filed as inconclusive are left out. Entries that show only a call come without a potency. Active and inactive are the calls of the source. Calls follow the shape of the dose curve; as a rule, active = well fitted curve in the direction sought with a large enough effect; inconclusive = small, poorly fitted or top-dose-only effect, or another doubt; inactive = no such curve, though single readings can be large; an effect the other way counts as inactive or inconclusive.
# Experiments:
# [1] = target: Glutathione peroxidase 1 (Homo sapiens) (UniProt P07203); assay: Primary qHTS Assay for Inhibitors of Recombinant Selenoprotein Glutathione Peroxidase 1 (GPX1) (AID 1845191); also: nearly all actives have a fitted effect of over 65% in size
# In short: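 GPX1 10 nM, GR 100 nM, GSH 1 mM, NADPH 0.5 mM, CHP 0.5 mM (final). 30-min cpd preincubation, RT. Ex340/Em450 read t=0, t=15 min.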
# [2] = target: Phospholipid hydroperoxide glutathione peroxidase GPX4 (Homo sapiens) (UniProt P36969); assay: Primary qHTS Assay for Inhibitors of Recombinant Selenoprotein Glutathione Peroxidase 4 (GPX4) (AID 1845192); also: nearly all actives have a fitted effect of over 65% in size; also: potency is read from the fitted curve at half-maximal effect; as to activity change, negative = inhibition: series mostly up to about 50 µM
# In short: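 qHTS, GR-coupled: GPX4 200 nM + cpd 30 min RT → GSH 1 mM, NADPH 0.5 mM, GR 100 nM → CHP 0.5 mM start; fluor 340/450 at t0 and t15 min; no-enzyme wells as control.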
# [3] = target: Metallo-beta-lactamase type 2 (Klebsiella pneumoniae) (UniProt C7C422); assay: qHTS to identify inhibitors of the New Delhi Metallo-beta-lactamase (NDM): assay validation screen against the NCATS LOPAC Collection (AID 1794843);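 also: nitrocefin turnover by NDM-1 measured as 485 nm absorbance at plateau; series mostly up to about 38 µM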
# In short: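 Enzyme 2 nM final, 50 mM HEPES pH 7.0, 1 uM ZnSO4, 0.01% Tween20; cpds in DMSO, preincub w/ enzyme; + nitrocefin (50 uM stock); A485 at plateau; no-enzyme column as blank.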
# [4] = target: Nuclear receptor subfamily 1 group I member 3 (Homo sapiens) (UniProt Q14994); assay: Primary qHTS for agonist of constitutive androstane receptor (CAR) against the NCATS DSHEA and TCM libraries (AID 1794839);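 also: HepG2 cells expressing human CAR with a CYP2B6 reporter plus PK11195 antagonist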
# In short: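 HepG2-CYP2B6-hCAR cells (2,500/well) were attached for 5 h, then treated for 24 h at 37 °C with compounds plus 0.75 µM PK11195. Luciferase luminescence (ONE-Glo) was read, with CellTiter-Fluor viability (Ex/Em 405/540 nm).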
# [5] = HepG2 viability counterscreen (readout 2: ATP content) against the NCATS DSHEA and TCM libraries (AID 1794840);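 also: HepG2 cells exposed to substances for about 24 h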
# In short: (§1)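 HepG2 cells (1,000 cells/well) attached ~4 h, then treated ~24 h at 37C with substances. Protease activity read by GF-AFC (25 uM final, 30 min, Ex/Em 380/510 nm); ATP content then by CellTiter-Glo luminescence.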
# [6] = HepG2 viability counterscreen (readout 1: protease activity) against the NCATS DSHEA and TCM libraries (AID 1794841);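 also: cells exposed to compounds for about 24 h before the protease read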
# In short: as §1
# [7] = target: Luciferin 4-monooxygenase (Photinus pyralis) (UniProt P08659); assay: Primary firefly luciferase (FLuc) qHTS assay for identification of artifact compounds. (AID 1845220); also: nearly all actives have a fitted effect of over 60% in size
# In short: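 Reaction readout was CCD-imaged luminescence, taken 5 min after adding 10 nM purified firefly enzyme to compound-treated wells holding 10 uM luciferin and ATP in pH 7.6 buffer.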
# [8] = Primary fluorescence-based thiol-reactive (MSTI) qHTS assay for identification of artifact compounds. (AID 1845221);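 also: series mostly up to about 54 µM; thiol-reactive compounds lower the probe fluorescence signal; nearly all actives have a fitted effect of over 65% in size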
# In short: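 One-hour, room-temperature, dark incubation of compound with 4 uM MSTI in PBS (pH 7.4, 2% DMSO) precedes a fluorescence read at 525 nm excitation, 598 nm emission; Hill-equation fitting yields concentration-response values.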
# [9] = system: Nanoluciferase (engineered Oplophorus gracilirostris luciferase); assay: Primary Nanoluciferase (NLuc) qHTS assay for identification of artifact compounds. (AID 1845222);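 also: NLuc secreted into diluted conditioned medium of S16 cells; series mostly up to about 54 µM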
# In short: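 Concentration-response data were obtained by luminescence after 5 min with Nano-Glo substrate at 1:100. The enzyme was diluted S16 NLuc-expressing cell medium, preincubated with compound for 15 min at RT. Curves were fitted with a 4-parameter Hill model.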
# [10] = Primary redox qHTS assay for identification of artifact compounds. (AID 1845223)
# In short: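 Redox-cycling detection via DTT (250 uM final) oxidation coupled to Amplex Red (25 uM)/HRP (250 mU/mL) in HBSS. 15 min preincubation plus 30 min after DTT, room temperature. Ex/Em 525/598 nm; 4-parameter Hill fit against DMSO and 10 uM DA3003.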
# [11] = target: Cytochrome P450 2D6 (Homo sapiens) (UniProt P10635); assay: qHTS for inhibitors of CYP2D6 against the NCATS DSHEA and TCM libraries (AID 1919972)
# In short: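 qHTS, concentration–response format with most substances from 19.5 nM. CYP2D6 + pro-luciferin substrate, 15 min with compound, then 1x NADPH regen, 30–45 min RT dark. Glo detection 30 min, luminescence. Quinidine control.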
# [12] = target: Cytochrome P450 2C9 (Homo sapiens) (UniProt P11712); assay: qHTS for inhibitors of CYP2C9 against the NCATS DSHEA and TCM libraries (AID 1919973);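 also: luminogenic pro-luciferin CYP2C9 substrate turned into luciferin with NADPH regeneration; series mostly up to about 34 µM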
# In short: (§2)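 Substances were tested against enzyme with a pro-luciferin substrate; minus-enzyme wells served as background. After NADPH-initiated oxidation (30-45 min, RT), light was generated with P450-Glo reagent.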
# [13] = target: Cytochrome P450 2C19 (Homo sapiens) (UniProt P33261); assay: qHTS for inhibitors of CYP2C19 against the NCATS DSHEA and TCM libraries (AID 1919974);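 also: luminescence from luciferin released by CYP2C19 oxidation of a pro-luciferin substrate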
# In short: as §2
# [14] = KB-3-1 P-gp reporter qHTS against the NCATS DSHEA and TCM libraries (AID 1919975)
# In short: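 Parental KB-3-1 human cervical adenocarcinoma cells (500 cells/well, DMEM + 10% FBS) were treated with substances for ~72 h at 37C; viability was read by CellTiter-Glo luminescence.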
# [15] = target: Cytochrome P450 1A2 (Homo sapiens) (UniProt P05177); assay: qHTS for inhibitors of CYPIA2 against the NCATS DSHEA and TCM libraries (AID 1919976); also: series mostly up to about 37 µM
# In short: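 Luminescence read-out: pro-luciferin converted to D-luciferin by CYP1A2, detected with P450-Glo reagent after 30 min RT. Enzyme plus substrate got compounds for 15 min RT; NADPH regeneration solution (final 1x) started a 30-45 min reaction, light-protected.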
# [16] = qHTS Counterscreen for compound interference against the NCATS DSHEA and TCM libraries (AID 1919978); settings: firefly luciferase detection reagent interference, luminescence
# In short: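 D-luciferin (1 uM final) or 100 mM potassium phosphate buffer alone was preincubated 15 min at RT with compounds (19.5 nM to 39.8 uM final). Luciferin detection reagent was then added and luminescence read after 30 min at RT.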
# [17] = Dual reporter qHTS for agonist of Pregnane X Receptor (hPXR) against the NCATS DSHEA and TCM libraries: Fluorescence readout (AID 1920058)
# In short: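 Fluorescence read-out for cell viability: CellTiter-Fluor, 1 h at 37 °C, Ex/Em 405/540 nm. This followed ~24 h treatment of hPXR-Luc HepG2 cells with substances in agonist mode.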
# [18] = target: Nuclear receptor subfamily 1 group I member 2 (Homo sapiens) (UniProt O75469); assay: Dual reporter qHTS for agonist of Pregnane X Receptor (hPXR) against the NCATS DSHEA and TCM libraries: Luminescence readout (AID 1920059)
# In short: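 hPXR-LucHepG2 cells in phenol red-free DMEM with 5% charcoal-stripped FBS, 2000 cells/well, attached 5 h, then exposed 24 h at 37C to compounds; rifampicin as positive agonist control (2.8 nM–92 uM). Luciferase luminescence read.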
# [19] = target: Nuclear receptor subfamily 1 group I member 2 (Homo sapiens) (UniProt O75469); assay: Dual reporter qHTS for antagonist of Pregnane X Receptor (hPXR) against the NCATS DSHEA and TCM libraries: Luminescence Readout (AID 1920060);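 also: HepG2 cells carrying hPXR luciferase reporter stimulated with rifampicin at 2 µM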
# In short: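 HepG2 hPXR-Luc, 2000 cells/well, charcoal-stripped FBS medium; 5 h attach; RIF 2 uM final; 24 h 37C/5% CO2; CellTiter-Fluor 1 h, fluor 405/540; ONE-Glo 30 min RT, lum.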
# Phospholipid hydroperoxide glutathione peroxidase GPX4 (Homo sapiens), sequence (P36969 whole entry, looked up): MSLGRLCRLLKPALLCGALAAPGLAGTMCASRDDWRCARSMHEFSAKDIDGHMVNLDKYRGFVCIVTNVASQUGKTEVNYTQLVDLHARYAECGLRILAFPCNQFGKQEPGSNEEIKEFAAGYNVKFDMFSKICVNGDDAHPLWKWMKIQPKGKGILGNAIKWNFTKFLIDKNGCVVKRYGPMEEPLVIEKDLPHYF
# Glutathione peroxidase 1 (Homo sapiens), sequence (P07203 whole entry, looked up): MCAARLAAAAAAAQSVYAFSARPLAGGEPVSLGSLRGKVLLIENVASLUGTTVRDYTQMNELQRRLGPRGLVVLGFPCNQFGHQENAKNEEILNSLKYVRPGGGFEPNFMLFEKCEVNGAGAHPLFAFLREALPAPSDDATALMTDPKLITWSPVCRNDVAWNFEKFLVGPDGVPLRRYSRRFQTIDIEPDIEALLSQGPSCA
# Nuclear receptor subfamily 1 group I member 2 (Homo sapiens), sequence (O75469 whole entry, looked up): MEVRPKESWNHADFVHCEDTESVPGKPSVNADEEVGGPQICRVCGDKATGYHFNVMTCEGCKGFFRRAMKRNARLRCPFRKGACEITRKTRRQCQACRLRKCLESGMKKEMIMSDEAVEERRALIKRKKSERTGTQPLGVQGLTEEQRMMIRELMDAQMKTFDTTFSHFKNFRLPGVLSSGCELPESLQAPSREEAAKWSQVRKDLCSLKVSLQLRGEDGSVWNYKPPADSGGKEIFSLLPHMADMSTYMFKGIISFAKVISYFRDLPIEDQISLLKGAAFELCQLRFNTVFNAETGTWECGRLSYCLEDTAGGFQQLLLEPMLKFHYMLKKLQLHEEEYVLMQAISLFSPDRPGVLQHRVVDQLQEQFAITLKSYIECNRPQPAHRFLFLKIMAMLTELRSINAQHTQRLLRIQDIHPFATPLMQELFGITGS
# Nuclear receptor subfamily 1 group I member 3 (Homo sapiens), sequence (Q14994 whole entry, looked up): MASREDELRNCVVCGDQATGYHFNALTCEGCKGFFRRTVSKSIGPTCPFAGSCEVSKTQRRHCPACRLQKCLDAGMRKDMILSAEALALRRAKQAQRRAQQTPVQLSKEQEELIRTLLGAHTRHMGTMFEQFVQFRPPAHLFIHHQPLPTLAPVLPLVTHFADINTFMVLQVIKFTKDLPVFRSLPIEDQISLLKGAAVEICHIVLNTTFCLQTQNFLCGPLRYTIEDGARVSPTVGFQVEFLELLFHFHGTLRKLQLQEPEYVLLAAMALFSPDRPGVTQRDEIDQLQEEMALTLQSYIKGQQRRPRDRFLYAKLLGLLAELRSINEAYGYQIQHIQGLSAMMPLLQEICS
# Cytochrome P450 2C19 (Homo sapiens), sequence (P33261 whole entry, looked up): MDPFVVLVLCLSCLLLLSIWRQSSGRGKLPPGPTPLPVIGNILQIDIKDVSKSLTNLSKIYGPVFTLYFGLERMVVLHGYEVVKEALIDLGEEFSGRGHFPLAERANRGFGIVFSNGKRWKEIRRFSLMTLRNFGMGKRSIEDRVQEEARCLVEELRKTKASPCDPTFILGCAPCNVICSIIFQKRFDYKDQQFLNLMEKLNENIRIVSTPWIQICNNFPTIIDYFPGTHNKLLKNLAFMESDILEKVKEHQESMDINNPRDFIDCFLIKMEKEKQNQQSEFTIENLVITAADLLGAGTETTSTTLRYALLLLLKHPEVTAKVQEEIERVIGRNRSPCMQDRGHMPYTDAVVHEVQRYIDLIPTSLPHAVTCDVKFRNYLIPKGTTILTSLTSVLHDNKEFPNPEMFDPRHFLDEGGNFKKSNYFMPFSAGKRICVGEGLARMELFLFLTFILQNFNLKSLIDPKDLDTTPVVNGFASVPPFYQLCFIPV
# Cytochrome P450 2C9 (Homo sapiens), sequence (P11712 whole entry, looked up): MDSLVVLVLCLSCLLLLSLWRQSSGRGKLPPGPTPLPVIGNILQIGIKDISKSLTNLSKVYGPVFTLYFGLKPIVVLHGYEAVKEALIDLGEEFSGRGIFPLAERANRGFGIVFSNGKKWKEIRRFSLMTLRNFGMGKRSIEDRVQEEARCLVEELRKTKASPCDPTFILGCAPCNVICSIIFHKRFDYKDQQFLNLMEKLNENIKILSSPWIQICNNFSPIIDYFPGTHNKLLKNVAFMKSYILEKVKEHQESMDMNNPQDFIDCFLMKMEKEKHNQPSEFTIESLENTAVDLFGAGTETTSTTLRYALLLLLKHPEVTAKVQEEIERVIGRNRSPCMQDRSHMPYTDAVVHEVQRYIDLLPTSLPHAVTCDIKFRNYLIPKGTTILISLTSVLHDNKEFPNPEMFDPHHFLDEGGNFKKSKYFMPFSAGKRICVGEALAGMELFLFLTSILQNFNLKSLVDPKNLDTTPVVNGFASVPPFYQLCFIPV
# Metallo-beta-lactamase type 2 (Klebsiella pneumoniae), sequence (C7C422 whole entry, looked up): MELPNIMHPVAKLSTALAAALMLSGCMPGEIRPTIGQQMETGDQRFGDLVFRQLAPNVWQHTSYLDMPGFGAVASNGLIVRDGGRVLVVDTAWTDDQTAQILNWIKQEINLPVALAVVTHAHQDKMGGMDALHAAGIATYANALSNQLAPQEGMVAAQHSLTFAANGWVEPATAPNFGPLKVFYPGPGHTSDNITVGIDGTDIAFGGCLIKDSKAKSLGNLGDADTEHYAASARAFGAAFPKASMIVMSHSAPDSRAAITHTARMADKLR
# Cytochrome P450 2D6 (Homo sapiens), sequence (P10635 whole entry, looked up): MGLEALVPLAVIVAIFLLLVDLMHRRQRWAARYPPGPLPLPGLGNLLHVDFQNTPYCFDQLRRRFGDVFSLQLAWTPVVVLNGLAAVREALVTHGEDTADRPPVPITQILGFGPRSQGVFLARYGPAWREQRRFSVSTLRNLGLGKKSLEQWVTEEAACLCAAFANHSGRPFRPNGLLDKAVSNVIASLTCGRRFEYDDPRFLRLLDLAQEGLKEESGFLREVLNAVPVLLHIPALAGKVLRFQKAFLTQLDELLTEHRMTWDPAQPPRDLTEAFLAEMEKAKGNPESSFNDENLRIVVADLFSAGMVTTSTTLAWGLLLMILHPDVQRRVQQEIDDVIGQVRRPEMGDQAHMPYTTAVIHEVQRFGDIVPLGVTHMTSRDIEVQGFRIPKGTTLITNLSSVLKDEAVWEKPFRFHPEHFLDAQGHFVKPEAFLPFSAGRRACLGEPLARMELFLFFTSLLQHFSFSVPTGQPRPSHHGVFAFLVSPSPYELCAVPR
# Cytochrome P450 1A2 (Homo sapiens), sequence (P05177 whole entry, looked up): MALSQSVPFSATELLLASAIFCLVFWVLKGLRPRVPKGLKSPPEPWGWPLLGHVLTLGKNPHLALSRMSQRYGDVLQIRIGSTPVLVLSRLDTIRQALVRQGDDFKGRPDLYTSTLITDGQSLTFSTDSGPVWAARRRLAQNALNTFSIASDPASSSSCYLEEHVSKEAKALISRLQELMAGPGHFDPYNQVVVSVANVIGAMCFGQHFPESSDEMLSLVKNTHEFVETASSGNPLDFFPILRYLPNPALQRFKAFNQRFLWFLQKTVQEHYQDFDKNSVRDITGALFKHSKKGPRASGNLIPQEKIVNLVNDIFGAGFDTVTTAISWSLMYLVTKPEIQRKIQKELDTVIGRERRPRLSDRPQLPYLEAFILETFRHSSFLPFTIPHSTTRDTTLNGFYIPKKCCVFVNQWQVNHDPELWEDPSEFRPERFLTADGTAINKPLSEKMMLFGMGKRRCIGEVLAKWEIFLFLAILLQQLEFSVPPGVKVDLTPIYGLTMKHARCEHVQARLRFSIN
structure (smiles),measurement,setting,value
CCCCCCCCCCCCCCCCCC(=O)OCCO,Potency,[1],inactive
same,Potency,[2],inactive
CN[C@H]1CC[C@@H](c2ccc(Cl)c(Cl)c2)c2ccccc21,outcome,[3],inactive
same,Potency,[1],inactive
same,Potency,[2],inactive
CC1=C(C(=O)OCCN(Cc2ccccc2)c2ccccc2)C(c2cccc([N+](=O)[O-])c2)C(P2(=O)OCC(C)(C)CO2)=C(C)N1 (stereo unspecified),Potency,[1],inactive
C=C1[C@H]2CC[C@H](C(=O)O)[C@@]23CC[C@H](C3)C1(C)C,outcome,[4],inactive
same,outcome,[5],inactive
same,outcome,[6],inactive
same,Potency,[1],inactive
same,Potency,[2],inactive
same,Potency,[7],inactive
same,Potency,[8],inactive
same,Potency,[9],inactive
same,Potency,[10],inactive
same,outcome,[11],inactive
same,Potency,[12],inactive
same,Potency,[13],inactive
same,outcome,[14],inactive
same,Potency,[15],inactive
same,max response,[16],1.56%
same,outcome,[17],inactive
same,outcome,[18],inactive
same,outcome,[19],inactive
CC(CN1c2ccccc2Sc2ccc(S(=O)(=O)N(C)C)cc21)N(C)C (stereo unspecified),Potency,[1],inactive
O=P(O)(O)OC(CO)CO,Potency,[1],inactive
same,Potency,[2],inactive
CC1(C)S[C@@H]2[C@H](NC(=O)[C@H](N)c3ccccc3)C(=O)N2[C@H]1C(=O)OCOC(=O)[C@@H]1N2C(=O)C[C@H]2S(=O)(=O)C1(C)C,Potency,[1],inactive
CN1C(=O)c2sccc2N(C)c2nc(Nc3ccc(S(N)(=O)=O)cc3)ncc21,Potency,[1],inactive
CCN(CC)CCOC(=O)c1ccc(N)cc1Cl,Potency,[1],inactive
same,Potency,[2],inactive
CCCCCCCCCCCCCCCC(=O)O[C@@H]1CC(C)=C(/C=C/C(C)=C/C=C/C(C)=C/C=C/C=C(C)/C=C/C=C(C)/C=C/C2=C(C)C[C@@H](OC(=O)CCCCCCCCCCCCCCC)CC2(C)C)C(C)(C)C1,Potency,[1],inactive
same,Potency,[2],1.26 µM (active)
CSCC[C@H](NC(=O)[C@H](Cc1ccc(OS(=O)(=O)O)cc1)NC(=O)[C@@H](N)CC(=O)O)C(=O)NCC(=O)N[C@@H](Cc1c[nH]c2ccccc12)C(=O)N[C@@H](CCSC)C(=O)N[C@@H](CC(=O)O)C(=O)N[C@@H](Cc1ccccc1)C(N)=O,Potency,[1],inactive
same,Potency,[2],15.8 µM (active)
O=P(O)(O)C(O)(Cc1cnc2ccccn12)P(=O)(O)O,"activity, negative = inhibition",[1],-12.2% [at 0.4 µM]
same,"activity change, negative = inhibition",[2],0.142% [at 0.409 µM]
C[C@@H]1CN(CC(=O)N2CC(C)(C)c3ncc(Cc4ccc(F)cc4)cc32)[C@@H](CN2CCOC[C@H]2C)CN1,Potency,[1],inactive
same,Potency,[2],inactive
CC(C)(S)C(=O)N[C@@H](CS)C(=O)O,Potency,[1],inactive
same,Potency,[2],inactive
Cc1c(N)nc(C(CC(N)=O)NCC(N)C(N)=O)nc1C(=O)NC(C(=O)NC(C)C(O)C(C)C(=O)NC(C(=O)NCCc1nc(-c2nc(C(=O)NCCCN[C@@H](C)c3ccccc3)cs2)cs1)C(C)O)C(O[C@@H]1O[C@@H](CO)[C@@H](O)[C@H](O)[C@@H]1O[C@H]1O[C@H](CO)[C@@H](O)[C@H](OC(N)=O)[C@@H]1O)c1cnc[nH]1 (stereo partly specified),Potency,[1],inactive
same,Potency,[2],inactive
C=Cc1ccccc1,Potency,[1],inactive
same,Potency,[2],inactive
CCCCCCCC(=O)CC[C@@H]1[C@@H](C/C=C\CCCC(=O)OC(C)C)[C@@H](O)C[C@H]1O,Potency,[1],inactive
same,Potency,[2],inactive
COc1cc(C[C@@H]2NCCc3cc(O)c(O)cc32)cc(OC)c1OC,Potency,[1],inactive
same,Potency,[2],inactive
CN=C(NC)NCc1ccccc1,Potency,[1],inactive
same,Potency,[2],inactive
C1CNCCN1,Potency,[1],inactive
same,Potency,[2],inactive
O=C(O)c1cc2ccccc2c(Cc2c(O)c(C(=O)O)cc3ccccc23)c1O,Potency,[1],inactive
same,Potency,[2],inactive
CC(=O)OCC(=O)[C@@]1(O)[C@H](C)C[C@H]2[C@@H]3C[C@H](F)C4=CC(=O)C=C[C@]4(C)[C@H]3[C@@H](O)C[C@@]21C,Potency,[1],inactive
same,Potency,[2],inactive
NC(=O)c1cnc(N[C@@H]2CCCC[C@@H]2N)nc1Nc1cccc(-n2nccn2)c1,Potency,[1],inactive
same,Potency,[2],inactive
CC(=O)O[C@H]1C[C@@H]2CC[C@@H]3[C@H](CC[C@@]4(C)[C@H]3C[C@H](N3CC[N+](C)(C)CC3)[C@@H]4OC(C)=O)[C@@]2(C)C[C@@H]1N1CC[N+](C)(C)CC1,Potency,[1],inactive
same,Potency,[2],inactive
CCCCOC(=O)C(=O)Nc1cccc(-c2nn[nH]n2)c1,Potency,[1],inactive
same,Potency,[2],inactive
Cc1ccc(C2(O)CCN(CCCC(=O)c3ccc(F)cc3)CC2)cc1,Potency,[1],inactive
same,Potency,[2],inactive
O=C(Cn1c(=O)sc2ccc(Cl)cc21)N1CCN(CCO)CC1,Potency,[1],inactive
same,Potency,[2],inactive
CC(C)(C)NC(=O)[C@H]1CC[C@H]2[C@@H]3CC=C4C=C(C(=O)O)CC[C@]4(C)[C@H]3CC[C@]12C,Potency,[1],inactive
same,Potency,[2],inactive
OCC(O)COc1ccc(Cl)cc1 (stereo unspecified),Potency,[1],inactive
same,Potency,[2],inactive
CCOc1ccc(N=C(C)Nc2ccc(OCC)cc2)cc1,Potency,[1],inactive
same,Potency,[2],inactive
O=P(O)(O)OC(Cn1cncn1)(Cn1cncn1)c1ccc(F)cc1F,Potency,[1],inactive
same,Potency,[2],inactive
CCOC(=O)[C@@]1(CCCCCCOc2ccc(Cl)cc2)CO1,Potency,[1],inactive
same,Potency,[2],inactive
C[N+](C)(CCCCCC[N+](C)(C)C1c2ccccc2-c2ccccc21)C1c2ccccc2-c2ccccc21,Potency,[1],inactive
same,Potency,[2],inactive
CN1CCN(C2=Nc3ccccc3Cc3ccccc32)CC1,Potency,[1],inactive
same,Potency,[2],inactive
